# Data: PubChem BioAssay (EPA / NIEHS)
# Several values for one entry are separate records, joined by “and”; a condition that tells them apart may be missing. Equal entries are not always repeated. Activity calls are given as the source filed them. Rule for the calls: active = hit-call score of the fitted dose curve at least 0.9, where 1 is the maximum; inactive = score below 0.9.
# Read-out: Monocyte Chemoattractant Protein-1 (MCP1), CCL2 (gene 6347)
# Experiment: BSK_4H_MCP1: BioMAP Diversity Plus: 4H Assay for Monocyte Chemoattractant Protein-1 (MCP1) Biomarker Activity (AID 2283018)
# Conditions: primary human endothelial cells (HUVEC); actives raise or lower the signal
# Protocol: BSK_4H is a cell-based, multiplexed-readout assay that uses umbilical vein endothelium, a human vascular primary cell, with measurements taken at 24 hours after chemical dosing in a 96-well plate.BSK_4H_MCP1 is an assay component measured in the BSK_4H assay. It measures MCP-1 antibody related to regulation of gene expression using ELISA technology.Data from the assay component BSK_4H_MCP1 was analyzed into 1 assay endpoint. This assay endpoint, BSK_4H_MCP1, was analyzed with bidirectional fitting relative to DMSO as the negative control and baseline of activity. Using a type of binding reporter, gain or loss-of-signal activity can be used to understand changes in the signaling as they relate to the gene CCL2. Furthermore, this assay endpoint can be referred to as a primary readout, because this assay has produced multiple assay endpoints where this one serves a signaling function. To generalize the intended target to other relatable targets, this assay endpoint is annotated to the cytokine intended target family, where the subfamily is chemotactic factor.
# The levels of cell surface (or secreted, indicated by the prefix "s") biomarker endpoints were measured by ELISA. Overt cytotoxicity to cells in confluent adherent cultures (all systems other than the BT system) was assessed by measuring total protein levels using sulforhodamine B (SRB) staining in parallel cultures at the time of biomarker measurements, indicated as SRB endpoints. For proliferation assays for adherent cell types, individual cell types are cultured at sub-confluence and relative cell numbers quantified by SRB staining at time points optimized for each system (48 h: 3C and CASM3C systems; 72 h: BT and HDF3CGF systems; 96 h: SAg system). SRB was performed by staining cells with 0.1% SRB after fixation with 10% TCA and reading wells at 560 nm.Viability and proliferation of PBMC (T cells) was quantified by Alamar Blue reduction for the SAg and BT systems. For PBMC viability (referred to as PBMC Cytotoxicity within the assay endpoint names), cells were plated (75,000/well in a 96-well plate) and then chemical samples added for 1 h before addition of activators, SEB and TSST-1 (20 ng/mL final concentration each). Cells were incubated for 90 h. Then, Alamar Blue (20 uL/well) (Invitrogen, Cat DAL1100) was added for 6 h, and the plates were read with a fluorescence microplate reader at 546/580 nm (excitation/emission). For PBMC proliferation, cells were plated and activated as above but incubated for only 16 h prior to addition of Alamar Blue. Plates were read after 6 h.
SMILES,outcome,AC50
CCN1CN(CC)CN(CC)C1,inactive,–
CC=C(C)C(C)=O,inactive,–
CCCCCCCCC(CO)CCCCCC (stereo not given),inactive,–
CCCCCCCCCCCC(=O)N(C)CC(=O)O,inactive,–
CCCC(C)C(=O)OCC (stereo not given),inactive,–
C[N+](C)(C)CCCNS(=O)(=O)C(F)(F)C(F)(F)C(F)(F)C(F)(F)C(F)(F)C(F)(F)C(F)(F)C(F)(F)F,inactive,–
Fc1ccc(Br)cc1,inactive,–
CCNc1nc(NC(C)(C)C)nc(OC)n1,inactive,–
CCc1cccc(C)c1N(C(=O)CS(=O)(=O)O)C(C)COC (stereo not given),inactive,–
O=C1CCCCCCCCCCC1,inactive,–
Cc1c(O)cccc1O,inactive,–
CC=C(C)C=CC=C(C)C,inactive,–
CC(Cl)COP(=O)(OCC(C)Cl)OCC(C)Cl (stereo not given),inactive,–
Oc1ccc(/C=C/c2cc(O)cc(O)c2)cc1,–,9.4 µM (active)
C=C(C)C(=O)OCCCCCCCCCCCC,inactive,–
CCCCCCCO,inactive,–
C=CC(=O)OCC(C)OCC(C)OCC(C)OC(=O)C=C (stereo not given),–,7.07 µM (active)
CCC1(C)C(=O)N(Cl)C(=O)N1Cl (stereo not given),inactive,–
COC(OC)(C(=O)c1ccccc1)c1ccccc1,–,0.016 µM (active)
c1ccc2c(c1)[nH]c1ccccc12,inactive,–

SMILES,outcome,AC50
Clc1cc(Cl)c(Cl)c(Cl)c1Cl,inactive,–
O=C1CCCCCCCCCCCN1,inactive,–
CC1=CC=C(C(C)C)CC1,inactive,–
C=CC(=O)NC(C)(C)C,inactive,–
Nc1cccc(N)n1,inactive,–
CCOC(=O)/C=C\C(=O)OCC,inactive,–
CCCCC1C(=O)N(c2ccccc2)N(c2ccccc2)C1=O,inactive,–
CC(CCC(=O)O)(c1ccc(O)cc1)c1ccc(O)cc1,inactive,–
O=C(Cl)c1c(Cl)c(Cl)c(C(=O)Cl)c(Cl)c1Cl,inactive,–
CC/C=C\C/C=C\C/C=C\CCCCCCCC(=O)OC,–,32.7 µM (active)
CC/C=C\CCOC(=O)c1ccccc1O,–,10.9 µM (active)
Nc1ccc(C(=O)O)cc1,inactive,–
C=CC(=O)OCCCCCCCC(C)C,inactive,–
COc1ccc(C(=O)c2ccccc2)c(O)c1,inactive,–
O=C(Oc1ccccc1)c1ccccc1C(=O)Oc1ccccc1,inactive,–
Cc1ccc([N+](=O)[O-])cc1N,inactive,–
Oc1ccccc1Cc1ccccc1O,–,4.2 µM (active) and 10.9 µM (active)
C=CC(=O)NCOCCCC,inactive,–
CCCCCCCCCCCC(C)=O,–,29.8 µM (active)
CC1(C)CC(O)CC(C)(C)N1[O],inactive,–
